Screens: PubChem, National Center for Advancing Translational Sciences (NCATS)
PTHR1 ag: agonists of human PTHR1 parathyroid hormone receptor. Q03431. HEK293 GP2 PTHR1 cells, GloSensor cAMP luminescence, 1 h. Potency, µM (doses to about 115 µM), for inactives: at the top dose activation, hits mostly activators. 410,000 compounds, 0.075% hits; further: potency means the concentration at half of the fitted maximal effect; nearly all actives have a fitted effect of over 55% in size
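HEK-293-derived GP2 cells expressing PTHR1 and a GloSensor cAMP reporter, 3,000/well, plated overnight, given luciferin plus IBMX (each 0.5 mM as added) for 1 h at 37 °C, then compound for 1 h at 37 °C. Luminescence was read after 15 min at room temperature.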
RXFP1 agonist: RXFP1 (human) receptor agonism; 370,000 compounds, 0.3% hits; Potency, µM (highest dose often 57.5 µM), for inactives: top-dose activation, most hits filed as activators; Q9HBX9; HEK293T-RXFP1 cAMP TR-FRET, 30 min; response scale: percent of porcine relaxin response, buffer zero; further: potency means the concentration at half of the fitted maximal effect; on the % scale 0 is the no-effect control and ±100 the full control effect; nearly all actives have a fitted effect of over 60% in size
Target sequence (Q9HBX9 whole entry, looked up): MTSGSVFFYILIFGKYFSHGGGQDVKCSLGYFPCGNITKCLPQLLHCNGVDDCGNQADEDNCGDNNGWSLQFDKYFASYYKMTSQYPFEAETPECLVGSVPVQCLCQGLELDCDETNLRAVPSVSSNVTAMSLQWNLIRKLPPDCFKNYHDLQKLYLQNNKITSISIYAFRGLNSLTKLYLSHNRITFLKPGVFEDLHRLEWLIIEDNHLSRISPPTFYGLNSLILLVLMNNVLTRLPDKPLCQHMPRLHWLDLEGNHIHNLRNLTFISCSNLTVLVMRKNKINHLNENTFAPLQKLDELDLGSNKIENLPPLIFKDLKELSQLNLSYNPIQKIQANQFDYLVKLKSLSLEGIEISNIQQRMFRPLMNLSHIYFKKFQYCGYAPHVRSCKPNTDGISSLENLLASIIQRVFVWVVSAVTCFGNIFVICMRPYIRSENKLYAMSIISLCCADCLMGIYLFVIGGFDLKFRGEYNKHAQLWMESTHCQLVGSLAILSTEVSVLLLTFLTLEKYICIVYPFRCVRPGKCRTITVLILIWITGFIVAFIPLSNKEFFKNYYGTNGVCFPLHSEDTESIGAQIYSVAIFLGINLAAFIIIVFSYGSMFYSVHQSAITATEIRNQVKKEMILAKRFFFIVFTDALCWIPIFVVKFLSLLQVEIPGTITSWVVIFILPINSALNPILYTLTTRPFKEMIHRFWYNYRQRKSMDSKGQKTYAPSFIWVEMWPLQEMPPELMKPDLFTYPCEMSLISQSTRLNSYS
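Agonist response is measured as cAMP accumulation in an RXFP1-transfected HEK293T line under PDE4 inhibition. Values are scaled between buffer-only and 29 nM porcine relaxin, and EC50s come from standard Hill equation fits.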
NPSR antag: neuropeptide S receptor (human) antagonism, cAMP; Q6W5P4; CHO-NPSR cells, cAMP TR-FRET, antagonist mode; Potency, µM (highest dose often 38.3 µM), without a hit: at the highest dose activity change, negative = inhibition, usual class: inhibitors; 220,000 compounds, 1% hits; AID 1461; further: potency means the concentration at half of the fitted maximal effect; on the % scale 0 is the no-effect control and ±100 the full control effect; nearly all actives have a fitted effect of over 50% in size
TSHR antag: human thyrotropin receptor antagonism; P16473; TSHR-expressing cells, TSH-stimulated cAMP HTRF, 2 h; active compounds read low; activity change, negative = inhibition, % at 11.5 µM; 330,000 compounds, 0.2% hits;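 active means activity change below a set negative limit, meaning inhibition stronger than a set level, cut at about -70% in these data; inconclusive means activity change between two set negative limits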; further: on the % scale 0 is the no-effect control and ±100 the full control effect
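Inhibition of cAMP made by TSHR-expressing cells under TSH stimulation (4nM final, EC80; 2 h, 37 deg C) is quantified with a one-step lysis HTRF kit, anti-cAMP cryptate versus cAMP-d2.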
RXFP1 antag: RXFP1 (human) relaxin receptor antagonism | Q9HBX9 | HEK293-RXFP1, relaxin-stimulated cAMP HTRF, 30 min; active compounds read low | activity change, negative = inhibition, % at 57.5 µM | 350,000 compounds, 0.59% hits | AID 1259400;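 active means activity change of -60% or lower, but not beyond a set lower limit; inconclusive means change between -60% and -40%, or beyond the set limit; inactive means change above -40%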; further: on the % scale 0 is the no-effect control and ±100 the full control effect
TCR activator: activates T cell receptor signaling | primary human leukocytes, anti-CD3, IL-2 HTRF, 48 h | Potency, µM (top dose mostly 9.22 µM), for the others: at the highest dose activation of IL-2 secretion, actives largely listed as activators | 330,000 tested, under 10 active | AID 504894; further: % of control where 0% means no effect
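Using a-CD3 beads without co-stimulation, primary human leukocytes were exposed to compounds for 48 hr. An HTRF IL-2 kit measured the cytokine, with europium-to-d2 energy transfer producing emission at 665nm upon 320nm excitation.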
* marks the source's active call; other numbers are inactive results; i = inactive; ? = inconclusive; nt = not tested or not shown; [ ] = remark or other dose. Only a selection was taken, and hits are over-represented in it overall. Unless noted, the call rests on the fitted dose curve; in most records, active means well fitted curve in the direction sought with a large enough effect; inconclusive means small, poorly fitted or top-dose-only effect, or another doubt; inactive means no such curve, though single readings can be large; an effect the other way counts as inactive or inconclusive.

SMILES | PTHR1 ag | RXFP1 agonist | NPSR antag | TSHR antag | RXFP1 antag | TCR activator
CCOC(=O)C1=C(SCC)c2cc3c(n2C1=O)CCCC3 | -19% | 0% | 13µM* | -3 | -13 | -3%[46.1 µM]
COc1ccc(C(C)=O)cc1Cn1cnc2c(cnn2C)c1=O | -6% | 13µM* | 12%[7.67 µM] | 10 | 39 | 6%
CC(=O)NC12CC3CC(C1)CC(C(=O)NCc1ccc(C)cc1)(C3)C2 | 21% | -1% | nt | 6 | -68* | 6%
COc1ccc(Br)cc1CN(C)CC(O)COc1ccc(Br)cc1 (centres undefined) | -10% | 0% | nt | -2 | -64* | 8%
Cc1cccc2sc(NNC(=O)C3=COCCO3)nc12 | i | -2% | 13% | 3 | -61* | -2%
CCOC(=O)N1CCc2c(sc(NCc3ccc(N(CC)CC)cc3)c2C(=O)Nc2cc(OC)ccc2OC)C1 | 40µM* | 0% | nt | nt | -5 | nt
Cc1ccc(NC(=O)CSc2ncnc3ccccc23)cc1S(=O)(=O)N1CCCCCC1 | -50% | 4% | -55% | -42 | 5 | -4%[46.1 µM]
CC(=O)Nc1cc(OC(C)=O)c2nonc2c1OC(C)=O | -12%[57.5 µM] | 0% | ? | -74* | 0 | 2%
COc1cc(C2C(C(=O)c3cc4ccccc4o3)=C(O)C(=O)N2CCN2CCOCC2)ccc1OCCC(C)C (centres undefined) | -34% | 28µM* | nt | 11 | -5 | 2%
O=C(O)c1ccc(/C=N\Nc2ccc(S(=O)(=O)N3CCOCC3)cc2[N+](=O)[O-])cc1 | i | 2% | 19% | -5 | -7 | 3%
CCn1cc(S(=O)(=O)c2ccc(C)cc2C)c(=O)c2cc(F)c(N3CCCCC3)cc21 | -16% | 0% | nt | nt | -15 | nt
O=Cc1ccc(O)c(O)c1O | nt | nt | nt | nt | -5 | nt
O=C(NCC1CN(c2ccc(N3CCOCC3=O)cc2)C(=O)O1)c1ccc(Cl)s1 (centres undefined) | nt | nt | nt | nt | 10 | nt
O=S(=O)(Nc1cccc(-n2cnnn2)c1)c1ccccc1C(F)(F)F | -9% | 1% | nt | -136* | 20 | 1%
NC1[C@H]2CN(c3nc4c(cc3F)c(=O)c(C(=O)O)cn4-c3ccc(F)cc3F)C[C@@H]12 (some centres undefined) | nt | nt | nt | nt | -31 | nt
O=C1C=CC(=O)c2c(O)c(N3CCN(CCOCCO)CC3)c(Br)c(O)c21 | -32% | nt | nt | nt | -105* | 4%
CCC(Sc1nc2cc3c(cc2c(=O)n1CCCC(=O)NCc1ccc(OC)cc1)OCO3)C(=O)NCCCOC (centres undefined) | i | 0% | nt | nt | -77* | nt
Nc1ccc2c(c1)CN1C(=O)c3ccccc3C1=N2 | nt | nt | nt | nt | -15 | nt
O=C(c1ccco1)N1CCNCC1 | nt | nt | nt | nt | 16 | nt
CCOC(=O)/C=c1/s/c(=C/c2ccc3cc(OC)ccc3c2)c(=O)n1CC(=O)NCc1ccc2c(c1)OCO2 | i | nt | nt | nt | -79* | -5%
O=C1C(Br)=Cc2cccc3cccc1c23 | -37% | -5% | -19% | -8 | -69* | 12%
O=C(c1ccccc1)c1c2c(cc3sc4ccccc4[n+]13)-c1cccc3cccc-2c13 | -31% | 1% | 10µM* | -16 | -16 | 6%[46.1 µM]
COc1ccc(-c2cc(OC(=O)c3ccc(F)cc3)c3c(C)oc(C)c3c(=O)c2)cc1 | nt | 1% | -18%[46.1 µM] | -12 | nt | nt
CCC(C)n1nnc2c(=O)oc3ccccc3c21 (centres undefined) | -93% | 0% | -2%[46.1 µM] | -28 | -7 | 5%
CCOc1ccc(NC(=O)CSc2cn(CC(=O)N3CCCCCC3)c3ccccc23)cc1 | -42% | -16% | nt | nt | -25 | nt
SMILES | PTHR1 ag | RXFP1 agonist | NPSR antag | TSHR antag | RXFP1 antag | TCR activator
COCCNC(=O)c1c(-c2ccccc2)c(-c2ccccc2)nn(C)c1=O | ? | -2% | nt | nt | -6 | nt
Cc1ccc(NC(=O)c2oc3ccc(S(=O)(=O)N(C)C4CCCCC4)cc3c2C)cc1Cl | -6% | -1% | nt | nt | -21 | nt
CCOC(=O)c1ccc(NC(=O)/C=C/c2cccs2)cc1 | -21% | 0% | -38% | -16 | -102* | 5%
COc1ccc(S(=O)(=O)c2cn(C)c3cc(N4CCOCC4)c(F)cc3c2=O)cc1 | -10% | 3% | nt | nt | -14 | nt
CC(=O)c1c(C)[nH]c(C(=O)COC(=O)CCSc2ccccc2)c1C | -6% | 0% | 5% | -1 | -64* | 3%[46.1 µM]
COc1ccccc1N1CCN(Cc2cc(Br)c(O)c3ncccc23)CC1 | 3% | -2% | -23%[46.1 µM] | -6 | -92* | 5%
N#Cc1c(-c2ccccc2)nc(SCc2ccc(Cl)cc2)[nH]c1=O | i | 4% | nt | -44 | -38 | 10%
OC[C@@H](O)[C@H](O)[C@H](O)[C@@H](O)CO | nt | nt | nt | nt | -20 | nt
Cc1cc(C)c(O)c(-c2cc(C(=O)Nc3ccc(S(=O)(=O)N4CCOCC4)cc3)[nH]n2)c1 | -25% | 0% | 13µM* | -15 | -3 | -3%
Cc1nc(N2CCN(c3ccccn3)CC2)c2c(C)c(C(=O)Nc3ccc(F)cc3F)sc2n1 | -20% | -2% | -48% | -14 | 11 | -8%
CCc1ccc(C2=C(C)C(N3CCC(C(=O)NCc4ccc(C)o4)CC3)=NS2(=O)=O)cc1 | -26% | 22% | nt | nt | -23 | nt
O=C(O)CCCn1c(O)c(C=C2N=c3ccccc3=N2)sc1=S | -21% | 0% | -34% | -6 | -17 | 1%
CC(=O)Nc1ccc(NC2=C/C(=N/S(=O)(=O)c3cccs3)c3ccccc3C2=O)cc1 | -9% | -8% | 7.9µM* | ? | 0 | 2%
Cc1cc(C)n(-c2nc(N(c3ccccc3)c3ccccc3)nc(-n3nc(C)cc3C)n2)n1 | -21%[57.5 µM] | 1% | 13µM* | 8 | 8 | 7%[46.1 µM]
Cc1cc(Br)c2nc3c(c(C(=O)O)c2c1)CCCCC3 | 6% | 2.2µM* | 1µM* | 393 | 52 | -23%[46.1 µM]
O=C1CS(=O)(=O)C2(C(=O)N(Cc3cccc(F)c3)c3ccccc32)N1c1ccccc1 (centres undefined) | i | -1% | nt | nt | nt | nt
COc1ccc(-c2n(Cc3ccccc3)c3ccccc3[n+]2Cc2ccccc2)cc1 | -28% | 1% | 10µM* | -12 | ? | -1%
Cc1ccc(CN2CCc3[nH]c(=S)[nH]c(=O)c3C2)cc1 | -8% | 6% | nt | -3 | -1 | -10%
COc1ccccc1Cn1c(SCC(=O)C(C)(C)C)nc2ccccc2c1=O | i | 6% | nt | nt | -9 | nt
COc1ccccc1N1C(=O)c2cccc3c(Cl)ccc(c23)C1=O | -9% | -3% | nt | -98* | -14 | -12%
